# From PubChem BioAssay
# Only some compounds are listed: those with a hit (about 3.4% of all), similar ones and a draw of the others.
# FBW7 act: FBW7 E3 ligase activators, primary screen, biochemical, AlphaScreen, human. AlphaScreen FBW7–phospho-cyclin E peptide binding, activator screen. normalized activity (activation), % at 26.1 µM. 650,000 tested, 0.13% active; in the data active = normalized activity above about 1.9%;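 also: purified mutant Fbw7 with reduced substrate affinity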
# TEAD-YAP inh: TEAD-YAP interaction inhibition, primary screen, TEAD-YAP interaction inhibitor project, luminescence, HEK-TIYL cells. 640,000 tested, 1.4% active. AID 1259422, 2018. TEAD-Gal4/YAP UAS-luciferase luminescence. inhibition, % at 9.12 µM; in the data active = inhibition above about 32%;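 also: 0% = median of test compound wells and 100% = reference inhibitor wells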
# GPR151 ag: activators of human GPR151, primary screen, cell-based, PathHunter beta-arrestin, luminescence; AID 1508602, 2020; activation, % at 11.2 µM; 650,000 tested, 1% active; G-protein coupled receptor 151 (Homo sapiens), Q8TDV0; PathHunter beta-arrestin GPR151 cells; in the data active = activation above about 4.9%;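 also: 0% = median of compound wells and 100% = cells with positive control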
# MITF inh: MITF inhibitors, primary screen, biochemical, AlphaScreen, human; AlphaScreen MITF homodimerization, bead proximity signal; inhibition, % at 2.6 µM; 650,000 tested, 0.91% active; AID 1259374, 2018; in the data active = inhibition above about 50%;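 also: 0% = vehicle wells with protein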
# Target sequence (O75030 whole entry, looked up): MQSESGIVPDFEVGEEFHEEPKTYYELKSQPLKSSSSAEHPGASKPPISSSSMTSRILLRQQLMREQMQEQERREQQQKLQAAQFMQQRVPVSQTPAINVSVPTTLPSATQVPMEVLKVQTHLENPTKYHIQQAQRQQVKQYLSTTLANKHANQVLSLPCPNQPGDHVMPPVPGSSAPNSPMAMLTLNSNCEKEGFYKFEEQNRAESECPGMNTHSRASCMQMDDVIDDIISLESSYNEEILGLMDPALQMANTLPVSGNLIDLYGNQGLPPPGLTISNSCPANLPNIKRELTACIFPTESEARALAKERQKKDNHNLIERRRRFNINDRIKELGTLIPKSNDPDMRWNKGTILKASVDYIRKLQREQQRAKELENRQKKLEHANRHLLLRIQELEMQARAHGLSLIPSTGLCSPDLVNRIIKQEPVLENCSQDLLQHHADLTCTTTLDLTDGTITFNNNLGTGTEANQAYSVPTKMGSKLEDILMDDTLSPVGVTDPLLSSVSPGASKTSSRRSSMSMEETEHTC
# The depositor's hits bear a star.
SMILES,FBW7 act,TEAD-YAP inh,GPR151 ag,MITF inh
CCCNc1nc(Nc2ccc(-n3ccnc3)cc2)nc2c1ncn2-c1ccsc1,0,51*,-1,-8
COc1ccc(OC)c(C2CC(=O)c3c([nH]c(C(=O)OCCOC(C)C)c3C)C2)c1 (stereo not given),0,45*,1,-7
O=C(NC1CC1)c1ccc(-c2nc(NC3CC3)c3ncn(-c4ccccc4)c3n2)cc1,0,33*,0,-14
Nc1nc(Nc2ccc(N3CCOCC3)cc2)cc(N2CCCC2CO)n1 (stereo not given),0,9,0,17
CSc1nc(N)nc(SCC(=O)Nc2ccc(C)cc2)c1C#N,0,-1,0,4
CCOC(=O)c1c(C)oc2ccc(NS(=O)(=O)c3ccc(OCC)cc3)cc12,0,54*,1,13
CCOc1ccc(CC(=O)Nc2nnc(C3CCCCC3)o2)cc1,0,-2,0,-14
COC(=O)c1ccc(N2CC(O)=C(c3nc4ccccc4[nH]3)C2=N)cc1,0,2,-1,6
COc1cc(Nc2nc(NCc3ccc4c(c3)OCO4)nc3c2ncn3Cc2ccc(C(F)(F)F)cc2)cc(OC)c1OC,0,-4,-1,-3
O=C(CSc1nc2ccccc2o1)Nc1ccc(OC(F)(F)F)cc1,0,-23,0,-4
C=CCSC1=C(C#N)C(c2ccc(OCc3ccccc3)cc2)CC(=O)N1 (stereo not given),0,33*,0,-10
O=C(CCCCCCCC(=O)Nc1nccs1)Nc1nccs1,0,5,-1,8
COc1ccccc1/C=C(/C(=O)OCC(N)=O)c1ccccc1,0,7,0,-1
Cn1cc(-c2nc(Nc3ccc(-n4cnc(N5CCC(O)CC5)n4)cc3)ncc2F)cn1,0,85*,0,-5
CN(C)c1ccc(-c2cnc3ccc(NCc4ccc5c(c4)OCO5)nn23)cc1,0,55*,0,7
O=C(N/N=C/c1ccc(O)cc1O)c1nn(Cc2ccccc2)c(=O)c2ccccc12,-1,64*,-2,25
Cc1ccc(-c2cc(C(=O)NN)c3ccccc3n2)cc1,0,-18,-2,3
OC(c1cn2cc(-c3ccccc3)nc2s1)(C(F)(F)F)C(F)(F)F,0,55*,-8,-4
CN=c1scc(-c2ccccc2F)n1/N=C/c1ccsc1,0,99*,-8,16
CC(C)c1ccc(C2/C(=C(/O)c3ccc(Cl)cc3)C(=O)C(=O)N2CCCN2CCOCC2)cc1 (stereo not given),0,-12,1,3
CCN(CC)CCCNc1nc2ccccc2c2nc(-c3ccncc3)nn12,0,80*,-1,-7
CCCCNC(=O)CSc1nc2sc(C(=O)OCC)c(C)c2c(=O)n1CCc1ccc(Cl)cc1,0,-7,-2,2
CN(C)S(=O)(=O)c1ccc(C(=O)Nc2ccc(Cc3ccncc3)cc2)cc1,0,22,1,-5
CC(=O)Nc1cccc(NC(=O)CSc2nc(-c3ccco3)cc(C(F)(F)F)n2)c1,0,42*,2,8
COc1ccc(-n2ncc3c(SCC(=O)c4cc(OC)ccc4OC)ncnc32)cc1,0,-11,-1,-7
SMILES,FBW7 act,TEAD-YAP inh,GPR151 ag,MITF inh
Cc1ccccc1NC(=S)NCC(c1cccnc1)N1CCOCC1 (stereo not given),0,-8,0,4
O=C(NC1CC1)c1ccc(-c2nc(C(=O)Nc3ccc(Oc4ccccc4)cc3)cs2)cc1,0,33*,1,6
O=C(NCCc1ccc(O)cc1)c1cccc(Nc2ccc(N3CCOCC3)cc2)n1,0,57*,0,2
O=[N+]([O-])c1ccc(C2NN=C(Cc3ccccc3)S2)cc1 (stereo not given),0,-43,-1,-7
O=C(C1CC1)N1CCc2ccc(NS(=O)(=O)c3ccc4c(c3)OCCO4)cc21,0,48*,2,15
C=CCOC(=O)C1=C(C)NC(=O)NC1c1ccc(OCCC)cc1 (stereo not given),1,55*,-2,3
CCN(C(=O)CCl)c1nc(-c2ccc(F)cc2)cs1,0,-25,2,-8
O=C(Cn1ncn2c(cc3sccc32)c1=O)NCc1ccc(F)cc1,0,8,0,15
CCOC(=O)N1CCC(Nc2ncnc3c2c(-c2ccccc2)cn3-c2cccc(Cl)c2)CC1,0,0,1,8
COc1cc(NC(=O)c2cccc(N3CCN(c4ccccn4)CC3)n2)cc(OC)c1OC,0,42*,-2,-11
O=C(Nc1ccc(N2CCOCC2)cc1)c1cccc(Cl)n1,0,60*,-11,12
